Assay outcomes: PubChem BioAssay, National Center for Advancing Translational Sciences (NCATS)
ERG Ets-DNA blk – qHTS for Small Molecule Inhibitors of the ERG Ets/DNA interaction | Transcriptional regulator ERG (Homo sapiens), P11308 | 370,000 compounds, 0.028% hits | AID 624246, 2012 | fluorescence polarization, His-ERG Ets domain / labelled DNA | Potency, µM (doses to about 76.9 µM), without a hit: top-dose FP activity, negative = inhibition, actives largely listed as inhibitors; active = well fitted inhibition curve with a large enough effect in the polarisation, with a control signal flat; inconclusive = small, poorly fitted or top-dose-only effect, or effect the other way, or a change in a side signal; inactive = no such curve, though single readings can be large or run the other way; the % refers to the polarisation;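 also: polarization taken with two DNA probes labelled with fluorescein and Texas red; potency is read from the fitted curve at half-maximal effect; % of control where 0% means no effect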
Target sequence (P11308 whole entry, looked up, the tested form may be a part): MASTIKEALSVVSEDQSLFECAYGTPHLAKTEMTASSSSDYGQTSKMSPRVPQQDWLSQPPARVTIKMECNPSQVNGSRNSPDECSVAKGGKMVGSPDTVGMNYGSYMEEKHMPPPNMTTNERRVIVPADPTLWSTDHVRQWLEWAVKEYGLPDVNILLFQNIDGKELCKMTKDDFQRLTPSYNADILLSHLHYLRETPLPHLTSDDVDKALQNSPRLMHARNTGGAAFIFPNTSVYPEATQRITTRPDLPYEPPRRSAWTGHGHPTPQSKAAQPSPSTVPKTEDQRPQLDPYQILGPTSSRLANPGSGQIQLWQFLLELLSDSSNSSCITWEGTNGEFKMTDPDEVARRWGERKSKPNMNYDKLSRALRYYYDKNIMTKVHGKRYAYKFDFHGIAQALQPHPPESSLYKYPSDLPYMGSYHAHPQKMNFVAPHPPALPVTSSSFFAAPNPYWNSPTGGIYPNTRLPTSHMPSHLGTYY
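His-tagged ERG Ets domain (1 uM in the protein solution; 300mM KCl, 50mM Tris-HCl, 1mM EDTA, 1mM DTT, pH 7.5) received compound, then a probe mix of 5 nM fluorescein-DNA and 100nM Texas-615-DNA. Fluorescence polarization was read for both dyes.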
RORgamma inh – qHTS for inhibitors of ROR gamma transcriptional activity | Drosophila S2 Gal4-RORgamma UAS-luciferase reporter, 20 h | 310,000 compounds, 5.4% hits | AID 2551, 2010 | Nuclear receptor ROR-gamma (Mus musculus), P51450 | Potency, µM (top dose mostly 53.6 µM), without a hit: at the highest dose activity change, negative = inhibition, most hits filed as inhibitors; also: potency is read from the fitted curve at half-maximal effect; % is scaled to controls: 0 for no effect and ±100 for the full control effect; nearly all actives have a fitted effect of over 60% in size
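Using a luciferase readout, inhibitors were identified by reduced reporter activity in Drosophila cells coexpressing a copper-inducible Gal4–ROR gamma fusion and UAS-driven Photinus luciferase, incubated 20 hr after 700 uM copper sulfate.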
Integrin act MD – qHTS for Activators of Integrin-Mediated Alleviation for Muscular Dystrophy; alpha7betagal myoblasts, beta-gal FDG fluorescence, 48 h; 350,000 compounds, 0.064% hits; Potency, µM (doses to about 38.3 µM), for the others: top-dose activation, hits mostly activators;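 also: potency is read from the fitted curve at half-maximal effect; 100% = response of the positive control SU9516; nearly all actives have a fitted effect of over 60% in size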
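Alpha7betagal+/- myoblasts (passage 13) were plated 16-24 hr, then exposed to compounds (1:260 dilution of DMSO stock) for 48 hours at 37C. After MPER lysis, β-galactosidase reporter activity was read as FDG fluorescence (ex 480/em 540) after 30 minutes.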
Giardia kill – Small Molecules that selectively kill Giardia lamblia: qHTS. 340,000 compounds, 0.15% hits. Giardia lamblia trophozoite viability. activity change, % at 7.66 µM, hits read low. AID 540267, 2011; in the data active = activity change below about -80%; inconclusive = between about -30% and that limit;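 also: parasites exposed to compound for two days anaerobically before the ATP read; % is scaled to controls: 0 for no effect and ±100 for the full control effect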
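Each well holds 100 Giardia trophozoites and compound. After two days (48 hrs) at 37 deg C in anaerobic conditions, ATP is quantified by luminescence.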
VP16 counter – VP16 counterscreen qHTS for inhibitors of ROR gamma transcriptional activity | Drosophila S2 Gal4-VP16 UAS-luciferase, luminescence, 20 h | AID 2546, 2010 | Potency, µM (series often up to 53.6 µM), for the others: top-dose activity, negative = inhibition, actives largely listed as inhibitors | 310,000 compounds, 3.5% hits;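 also: Gal4-VP16 expression switched on by copper sulfate through the metallothionein promoter; potency is read from the fitted curve at half-maximal effect; % is scaled to controls: 0 for no effect and ±100 for the full control effect; nearly all actives have a fitted effect of over 50% in size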
* = called active by the depositor; ? = inconclusive; . = no result shown; [ ] = dose if it differs, or a comment. This is one part of a sample in which hits are shown more often than they occur. Unless noted, calls follow the shape of the dose curve; as a rule, active = well fitted curve in the direction sought with a large enough effect; inconclusive = small, poorly fitted or top-dose-only effect, or another doubt; inactive = no such curve, though single readings can be large; an effect the other way counts as inactive or inconclusive.

SMILES	ERG Ets-DNA blk	RORgamma inh	Integrin act MD	Giardia kill	VP16 counter
CCN(CC)S(=O)(=O)c1ccc(C(=O)NNC(=O)C2CCN(S(=O)(=O)c3ccc(Cl)cc3)CC2)cc1	5%	0%	-24%	12	9%
Cc1cc(F)ccc1NC(=O)CCc1c(C)nn(-c2ccc(N3CCCCC3)nn2)c1C	-8%	8.9µM*	-5%	-17	1%
COc1cc2c3nnc(-c4ccc(F)cc4)c-3cn(Cc3cccc(F)c3)c2cc1OC	-13%	?	0%	-10	-30%
O=C1NC2=C(CCc3ccccc32)C(c2ccccc2)N1 (centres undefined)	7%	-33%	3%	-14	2%
CC(C)(C)c1nc(SCC(=O)c2ccccc2)c2ccccc2n1	6%	20µM*	45%	-1	?
COc1ccc(-n2c(=O)cnc3cnc(N4CCNCC4)nc32)cc1	.	9%	.	.	14%
O=C(Nc1ccc(N2CCOCC2)c(F)c1)c1cccs1	4%	?	25%	-20	-21%
Cc1ccc(C(=O)NNC(=S)NC(=O)c2ccc(Cl)cc2Cl)cc1	.	-27%	-34%	8	7%
O=C(N/N=C/c1ccc(N2CCOCC2)s1)c1ccccc1Br	0%	11µM*	-1%	17	-7%
CCCn1c(C)nc2c(NC3CCCCC3)nc(C)nc21	.	16µM*	.	.	9%
CC(C)C(C(=O)O)N1C(=O)/C(=C/c2ccc(Br)cc2)SC1=S (centres undefined)	.	39%	.	.	?
COc1cc(NC(=O)c2ccc(Br)cc2)c(OC)cc1NC(=O)c1ccccc1	3%	?	-18%	?	?
O=C(NCCOc1ccccc1)O[C@@H]1C(=O)c2cc(Br)ccc2O[C@H]1c1ccc2c(c1)OCO2	.	5%	.	.	3%
N#Cc1c(Cl)nsc1NC(=O)c1ccccc1	-4%	8.9µM*	-44%	2	4µM*
CCNC(=S)NS(=O)(=O)c1ccc(CC)cc1	0%	13µM*	13%	24	?
CC(C)n1c(-c2ccccc2)nc(=S)c2c1CCCC2	.	?	.	.	-6%
Cc1nnn(-c2nonc2N)c1C(=O)N/N=C/c1ccccc1O	11%	1.3µM*	-26%	-13	2.8µM*
CCN1C(=O)C(CC(=O)Nc2ccccc2Cl)N(NC(=O)c2cccc(F)c2)C1=S (centres undefined)	0%	11µM*	0%	1	?
COCC(=O)N/N=C/c1c(C)[nH]n(-c2ccccc2)c1=O	12%	0.63µM*	-10%	-18	?
Cc1cc(NC(=O)c2ccc(C)s2)n(-c2nc3ccccc3[nH]2)n1	4%	5%	-30%	12	-9%
O=C(CCCc1nc(-c2ccccc2Cl)no1)NC1CCCC1	4%	8.9µM*	-25%	-7	?
S=C(NNc1cccc(Cl)c1)NC1CCCCC1	2%	0.32µM*	-36%	21	1.4µM*
N#CCCn1c(=O)c(-c2cc(F)cc(F)c2)nc2cnc(Nc3ccccc3)nc21	.	11%	.	.	-2%
Cc1ccccc1CSCC(=O)NC(=O)NCc1ccco1	-8%	13%	-14%	-8	?
CC(=O)C1=C(O)C(=O)N(Cc2ccccc2)C1c1ccco1 (centres undefined)	-4%	-15%	-21%	-4	5%
SMILES	ERG Ets-DNA blk	RORgamma inh	Integrin act MD	Giardia kill	VP16 counter
CN1CCN(c2ncc3nc(CCc4ccccc4)c(=O)n(C)c3n2)CC1	.	11%	.	.	24%
CC(=O)OC[C@@H]1O[C@@H](O/N=C2/C[C@@H](O)[C@@H](O)[C@@H]3[C@H]4C(=O)N(c5ccc(F)cc5F)C(=O)[C@@H]4CC[C@@H]23)[C@H](OC(C)=O)[C@H](OC(C)=O)[C@@H]1OC(C)=O	.	-3%[10 µM]	.	.	-4%[10 µM]
N#C/C(=C(/O)c1ccc([N+](=O)[O-])cc1)c1nnc2n1CCCCC2	-1%	18µM*	14%	-23	?
CCCCS/C(N)=N/N=C/c1cc(C)ccc1O	12%	5.6µM*	-24%	?	5µM*
Cc1noc(C)c1C(=O)Nc1ccc(N(C)C)cc1	0%	4%	20%	23	-9%
COc1ccccc1CCC(=O)Oc1ccc(C#N)cc1OC	-11%	?	32%	15	11µM*
Cc1ccccc1C1CC(=O)Oc2cc(C)c(Cl)c(C)c21 (centres undefined)	.	3%	.	.	-5%
CCOC(=O)c1sc(=S)[nH]c1C	.	.	-8%	7	.
CC(C)C(=O)Nc1sc2c(c1-c1nc3ccccc3[nH]1)CCCC2	3%	11µM*	17%	-6	0%
